Assay [1] can be described thus: BSK_4H_Eotaxin3: BioMAP Diversity Plus: 4H Assay for Eotaxin 3 Biomarker Activity (AID 2283000).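 As to outcome: CCL26 protein level quantified by ELISA in parallel with SRB cytotoxicity check.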 Conditions: primary human endothelial cells (HUVEC); actives raise or lower the signal. Summed up:
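HUVEC, 24 h post-dose, ELISA for Eotaxin-3/CCL26. Gain or loss of signal fitted bidirectionally vs DMSO baseline.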

Read-out in assay [2]: Intercellular Adhesion Molecule 1 (ICAM1), ICAM1 (gene 3383)
Kind of assay: BSK_3C_ICAM1: BioMAP Diversity Plus: 3C Assay for Intercellular Adhesion Molecule 1 (ICAM1) Biomarker Activity (AID 2283003). Conditions: primary human endothelial cells (HUVEC); actives raise or lower the signal. Summed up:
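Human vascular endothelial primary cells, 3C conditions, 24 h treatment. ICAM-1 by ELISA.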

The target of assay [3] is human Retinoic Acid Receptor beta (RARb), RARB (gene 5915) (UniProt P10826). Kind of assay: ATG_RARb_TRANS: Attagene TRANS-FACTORIAL HepG2 Assay for human Retinoic Acid Receptor beta (AID 2283004; active = hit-call score of the fitted dose curve at least 0.9, where 1 is the maximum). A digest of the protocol: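 HepG2 cells transiently transfected with multiplexed GAL4-UAS reporter units expressing chimeric NR–Gal4 fusions; 24 h compound exposure. Reporter mRNA quantified by RT-PCR, 6-FAM labelling, HpaI digestion and capillary electrophoresis; gain-of-signal fitted against DMSO baseline.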

Assay [4] is described as follows: BSK_3C_Proliferation: Cell Proliferation Assessment in the BioMAP Diversity Plus: 3C Assay (AID 2283006).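 As to AC50: potency may reflect either rise or fall in cell number versus DMSO.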 To be noted: primary human endothelial cells (HUVEC). A digest of the protocol: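 Proliferation of human vascular endothelial primary cells after 48 h dosing, quantified as SRB-stained protein at 560 nm relative to DMSO.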
Assay [5] addresses Peroxisome proliferator-activated receptor gamma (Homo sapiens) (UniProt P37231). The assay can be described thus: ATG_PPARg_TRANS: Attagene TRANS-FACTORIAL HepG2 Assay for human Peroxisome Proliferator-activated Receptor-gamma (PPARg) (AID 2283007; active = hit-call score of the fitted dose curve at least 0.9, where 1 is the maximum). A digest of the protocol: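 Twenty-four hours after chemical dosing of transiently transfected HepG2 cells, isolated RNA was converted to cDNA, reporter sequences amplified and 6-FAM-labelled, then HpaI-digested and analysed by capillary electrophoresis. Signal increase against DMSO was fitted.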

Assay [6] concerns the target Nuclear receptor subfamily 1 group I member 2 (Homo sapiens) (UniProt O75469). Kind of assay: ATG_PXR_TRANS: Attagene TRANS-FACTORIAL HepG2 Assay for human Pregnane X Receptor (PXR) (AID 2283008; active = hit-call score of the fitted dose curve at least 0.9, where 1 is the maximum). A digest of the protocol:
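HepG2 cells transiently transfected with GAL4-UAS reporter units and PXR-Gal4 chimera, exposed 24 h. Reporter mRNA quantified by RT-PCR, fluorescent labelling, HpaI digestion and capillary electrophoresis; gain of signal vs DMSO.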

Assay [7] addresses human Retinoic Acid Receptor gamma (RARg), RARG (gene 5916) (UniProt P13631). Kind of assay: ATG_RARg_TRANS: Attagene TRANS-FACTORIAL HepG2 Assay for human Retinoic Acid Receptor gamma (RARg) (AID 2283009; active = hit-call score of the fitted dose curve at least 0.9, where 1 is the maximum). Summed up:
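HepG2, RARg-GAL4 TRANS system, 24 h exposure; reporter mRNA by RT-PCR + CE fluorescence; increase over DMSO.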

In assay [8] the target is human RAR-related Orphan Receptor gamma (RORg), RORC (gene 6097) (UniProt P51449). The assay can be described thus: ATG_RORg_TRANS: Attagene TRANS-FACTORIAL HepG2 Assay for human RAR-related Orphan Receptor gamma (RORg) (AID 2283011; active = hit-call score of the fitted dose curve at least 0.9, where 1 is the maximum). Summed up: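 Readout: reporter transcript induction (RT-PCR, fluorescent primer extension, capillary electrophoresis) after 24 h compound exposure of transiently transfected HepG2 cells carrying a RORg-Gal4 chimera and GAL4-UAS reporters; DMSO served as baseline, with increasing signal fitted.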

Assay [9] has as its target Retinoic acid receptor RXR-alpha (Homo sapiens) (UniProt P19793). The assay can be described thus: ATG_RXRa_TRANS: Attagene TRANS-FACTORIAL HepG2 Assay for human Retinoid X Receptor alpha (RXRa) (AID 2283012; active = hit-call score of the fitted dose curve at least 0.9, where 1 is the maximum). Summed up:
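Cells (HepG2) carried transiently transfected GAL4-responsive reporter units. Following a 24 h chemical incubation, reporter mRNA induction was read via RT-PCR fragment analysis; DMSO served as negative control and baseline.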

The target in assay [10] is human Retinoid X Receptor beta (RXRb), RXRB (gene 6257) (UniProt P28702). Kind of assay: ATG_RXRb_TRANS: Attagene TRANS-FACTORIAL HepG2 Assay for human Retinoid X Receptor beta (RXRb) (AID 2283013; active = hit-call score of the fitted dose curve at least 0.9, where 1 is the maximum). A digest of the protocol:
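Multiplexed TRANS reporter assay in HepG2; 24 h dosing; reporter mRNA by RT-PCR/CE fluorescence; gain-of-signal relative to DMSO.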

The target in assay [11] is human Thyroid Receptor alpha (THRa1), THRA (gene 7067) (UniProt P10827). The assay can be described thus: ATG_THRa1_TRANS: Attagene TRANS-FACTORIAL HepG2 Assay for human Thyroid Receptor alpha (THRa1) (AID 2283014; active = hit-call score of the fitted dose curve at least 0.9, where 1 is the maximum). A digest of the protocol: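 HepG2 cells transiently transfected with multiplexed GAL4-UAS reporter units for exogenous chimeric THRa1-Gal4; reporter mRNA measured 24 h after dosing by RT-PCR, 6-FAM labelling, HpaI digestion and capillary electrophoresis. Gain-of-signal fitted versus DMSO baseline.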

Read-out in assay [12]: E-selectin (Homo sapiens) (UniProt P16581)
The assay can be described thus: BSK_3C_Eselectin: BioMAP Diversity Plus: 3C Assay for Eselectin Biomarker Activity (AID 2283015).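 As to outcome: cell surface E-selectin protein quantified by ELISA 24 h after dosing.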 To be noted: primary human endothelial cells (HUVEC); actives raise or lower the signal. A digest of the protocol: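 Primary human umbilical vein endothelial cells (3C system) were dosed with chemical and cell-surface E-selectin measured by ELISA 24 h later. Bidirectional curve fitting used DMSO as negative control and baseline.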

Read-out in assay [13]: Interleukin-1 alpha (IL1a), IL1A (gene 3552)
The assay can be described thus: BSK_BE3C_IL1a: BioMAP Diversity Plus: BE3C Assay for Interleukin-1 alpha (IL1a) Biomarker Activity (AID 2283016). To be noted: primary human bronchial epithelial cells; actives raise or lower the signal. A digest of the protocol:
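Cultures of primary human bronchial epithelial cells receive test chemical. After 24 h, IL-1a is quantified by ELISA, while parallel wells are fixed in TCA and SRB-stained for total protein. Changes in either direction are fitted relative to DMSO.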

Read-out in assay [14]: Monocyte Chemoattractant Protein-1 (MCP1), CCL2 (gene 6347)
Kind of assay: BSK_3C_MCP1: BioMAP Diversity Plus: 3C Assay for Monocyte Chemoattractant Protein-1 (MCP1) Biomarker Activity (AID 2283017). To be noted: primary human endothelial cells (HUVEC); actives raise or lower the signal. A digest of the protocol: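 Primary human umbilical vein endothelial cells (3C system) were exposed to test chemical for 24 h, after which MCP-1 was quantified by ELISA. Activity was fitted bidirectionally against DMSO as negative control and baseline.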

Read-out in assay [15]: Monocyte Chemoattractant Protein-1 (MCP1), CCL2 (gene 6347)
Kind of assay: BSK_4H_MCP1: BioMAP Diversity Plus: 4H Assay for Monocyte Chemoattractant Protein-1 (MCP1) Biomarker Activity (AID 2283018). Conditions: primary human endothelial cells (HUVEC); actives raise or lower the signal. Summed up: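 Readout: MCP-1 ELISA on compound-treated HUVEC, sampled 24 h post-dosing. Baseline and negative control DMSO; bidirectional fit. Overt toxicity checked alongside by sulforhodamine B protein staining at time of biomarker measurement.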

Read-out in assay [16]: Human Leukocyte Antigen - DR isotype (HLADR), HLA-DRA (gene 3122)
Kind of assay: BSK_3C_HLADR: BioMAP Diversity Plus: 3C Assay for Human Leukocyte Antigen - DR isotype (HLADR) Biomarker Activity (AID 2283019).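 As to outcome: ELISA of cell-surface HLA-DR on HUVEC 24 h after dosing.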 Conditions: primary human endothelial cells (HUVEC); actives raise or lower the signal. A digest of the protocol:
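Primary human umbilical vein endothelial cells (3C system) were dosed with compound and cell-surface HLA-DR was quantified by ELISA at 24 h. Activity was fitted bidirectionally against DMSO as negative control and baseline.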

Read-out in assay [17]: Interleukin-8 (IL8), CXCL8 (gene 3576)
Kind of assay: BSK_3C_IL8: BioMAP Diversity Plus: 3C Assay for Interleukin-8 (IL8) Biomarker Activity (AID 2283020). To be noted: primary human endothelial cells (HUVEC); actives raise or lower the signal. Summed up:
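Human vascular endothelial cells (umbilical vein) in the 3C system; IL-8 level detected by ELISA at 24 h post-dose, with DMSO as baseline.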

Assay [18] concerns the target human Peroxisome Proliferator-activated Receptor delta (PPARd), PPARD (gene 5467) (UniProt Q03181). The assay can be described thus: ATG_PPARd_TRANS: Attagene TRANS-FACTORIAL HepG2 Assay for human Peroxisome Proliferator-activated Receptor delta (PPARd) (AID 2283002; active = hit-call score of the fitted dose curve at least 0.9, where 1 is the maximum). Summed up:
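Transient HepG2 transfection (multiple GAL4-UAS RTUs, chimeric receptor-Gal4); 24 h dosing; total RNA → oligo(dT) RT → PCR → 6-FAM primer extension → HpaI cut → CE. Positive direction vs DMSO.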

The target in assay [19] is human RAR-related Orphan Receptor beta (RORb), RORB (gene 6096) (UniProt Q92753). The assay can be described thus: ATG_RORb_TRANS: Attagene TRANS-FACTORIAL HepG2 Assay for human RAR-related Orphan Receptor beta (RORb) (AID 2283010; active = hit-call score of the fitted dose curve at least 0.9, where 1 is the maximum). Summed up: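 In this TRANS-format test, human HepG2 cells express chimeric NR-Gal4 fusion proteins driving GAL4-UAS reporters. After 24 h dosing, reporter transcripts are measured by fluorescent RT-PCR/capillary electrophoresis, with DMSO as negative control.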

Assay [20] has as its target human Peroxisome Proliferator-activated Receptor alpha (PPARa), PPARA (gene 5465) (UniProt Q07869). Kind of assay: ATG_PPARa_TRANS: Attagene TRANS-FACTORIAL HepG2 Assay for human Peroxisome Proliferator-activated Receptor alpha (PPARa) (AID 2283001; active = hit-call score of the fitted dose curve at least 0.9, where 1 is the maximum). Summed up:
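Reporter transcripts from GAL4-UAS units in transfected HepG2 were quantified 24 h after dosing. Detection used reverse transcription, PCR, fluorescent primer extension and capillary electrophoresis, with DMSO as baseline.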

SMILES strings stand for the structures. Inconclusive results are not listed. Active and inactive are the calls of the source. The calls were made as follows, unless noted: active = hit-call score of the fitted dose curve at least 0.9, where 1 is the maximum; inactive = score below 0.9.

The AC50 is the concentration giving half of the maximal activity seen.

Sequence of human Thyroid Receptor alpha (THRa1), THRA (gene 7067) (P10827 whole entry, looked up, the tested form may be a part): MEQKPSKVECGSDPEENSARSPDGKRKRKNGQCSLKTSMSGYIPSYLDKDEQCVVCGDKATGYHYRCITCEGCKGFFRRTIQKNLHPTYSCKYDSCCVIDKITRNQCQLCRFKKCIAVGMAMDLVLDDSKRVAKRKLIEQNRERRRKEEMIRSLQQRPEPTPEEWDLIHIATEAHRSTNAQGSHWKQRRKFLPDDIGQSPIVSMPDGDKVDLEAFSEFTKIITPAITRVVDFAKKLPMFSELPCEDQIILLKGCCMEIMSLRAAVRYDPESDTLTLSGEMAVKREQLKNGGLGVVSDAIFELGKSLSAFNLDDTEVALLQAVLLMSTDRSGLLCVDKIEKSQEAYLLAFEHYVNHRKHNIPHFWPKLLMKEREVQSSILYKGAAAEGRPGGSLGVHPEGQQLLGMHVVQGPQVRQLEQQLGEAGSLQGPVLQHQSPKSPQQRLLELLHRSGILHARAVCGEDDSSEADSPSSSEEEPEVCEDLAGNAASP
Sequence of Nuclear receptor subfamily 1 group I member 2 (Homo sapiens) (O75469 whole entry, looked up, the tested form may be a part): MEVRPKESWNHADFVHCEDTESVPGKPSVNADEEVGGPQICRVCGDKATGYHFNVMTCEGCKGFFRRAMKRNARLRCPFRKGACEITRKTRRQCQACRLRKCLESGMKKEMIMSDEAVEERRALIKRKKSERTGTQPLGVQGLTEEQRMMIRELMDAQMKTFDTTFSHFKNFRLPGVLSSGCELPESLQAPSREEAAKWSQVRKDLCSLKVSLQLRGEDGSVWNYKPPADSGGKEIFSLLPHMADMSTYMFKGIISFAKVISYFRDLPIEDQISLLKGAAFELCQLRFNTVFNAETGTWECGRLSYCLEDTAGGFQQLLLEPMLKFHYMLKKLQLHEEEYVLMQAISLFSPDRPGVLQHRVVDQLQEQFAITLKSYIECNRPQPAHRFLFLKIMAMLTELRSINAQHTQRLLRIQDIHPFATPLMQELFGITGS
Sequence of Peroxisome proliferator-activated receptor gamma (Homo sapiens) (P37231 whole entry, looked up): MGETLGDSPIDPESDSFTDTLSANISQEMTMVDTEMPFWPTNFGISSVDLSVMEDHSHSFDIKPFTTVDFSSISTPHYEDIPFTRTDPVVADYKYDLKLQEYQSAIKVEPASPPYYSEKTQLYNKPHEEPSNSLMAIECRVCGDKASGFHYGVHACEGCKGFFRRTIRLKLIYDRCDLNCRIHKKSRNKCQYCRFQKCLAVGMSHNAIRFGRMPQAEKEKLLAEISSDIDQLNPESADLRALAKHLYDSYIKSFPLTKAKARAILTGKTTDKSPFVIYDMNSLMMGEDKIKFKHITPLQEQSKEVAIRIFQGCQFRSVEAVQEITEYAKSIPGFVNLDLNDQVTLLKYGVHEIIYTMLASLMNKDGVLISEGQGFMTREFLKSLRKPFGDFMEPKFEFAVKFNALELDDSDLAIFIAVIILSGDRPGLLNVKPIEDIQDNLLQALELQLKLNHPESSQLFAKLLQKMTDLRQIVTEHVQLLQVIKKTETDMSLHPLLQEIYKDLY
Sequence of human RAR-related Orphan Receptor gamma (RORg), RORC (gene 6097) (P51449 whole entry, looked up, the tested form may be a part): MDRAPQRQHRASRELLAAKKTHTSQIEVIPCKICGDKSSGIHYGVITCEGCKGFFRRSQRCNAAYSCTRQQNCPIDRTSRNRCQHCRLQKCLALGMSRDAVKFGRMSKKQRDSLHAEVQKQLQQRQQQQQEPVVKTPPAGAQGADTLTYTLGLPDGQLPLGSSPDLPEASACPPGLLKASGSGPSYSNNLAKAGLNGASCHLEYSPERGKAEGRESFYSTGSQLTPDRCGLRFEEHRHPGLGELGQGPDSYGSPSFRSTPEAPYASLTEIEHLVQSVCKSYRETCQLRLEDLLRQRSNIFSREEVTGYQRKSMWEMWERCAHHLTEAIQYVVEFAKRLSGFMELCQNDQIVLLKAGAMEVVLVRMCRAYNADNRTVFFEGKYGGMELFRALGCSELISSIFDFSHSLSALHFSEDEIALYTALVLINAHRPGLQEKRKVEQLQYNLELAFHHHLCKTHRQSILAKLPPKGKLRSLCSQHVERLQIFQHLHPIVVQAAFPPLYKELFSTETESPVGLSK
Sequence of human Retinoic Acid Receptor gamma (RARg), RARG (gene 5916) (P13631 whole entry, looked up, the tested form may be a part): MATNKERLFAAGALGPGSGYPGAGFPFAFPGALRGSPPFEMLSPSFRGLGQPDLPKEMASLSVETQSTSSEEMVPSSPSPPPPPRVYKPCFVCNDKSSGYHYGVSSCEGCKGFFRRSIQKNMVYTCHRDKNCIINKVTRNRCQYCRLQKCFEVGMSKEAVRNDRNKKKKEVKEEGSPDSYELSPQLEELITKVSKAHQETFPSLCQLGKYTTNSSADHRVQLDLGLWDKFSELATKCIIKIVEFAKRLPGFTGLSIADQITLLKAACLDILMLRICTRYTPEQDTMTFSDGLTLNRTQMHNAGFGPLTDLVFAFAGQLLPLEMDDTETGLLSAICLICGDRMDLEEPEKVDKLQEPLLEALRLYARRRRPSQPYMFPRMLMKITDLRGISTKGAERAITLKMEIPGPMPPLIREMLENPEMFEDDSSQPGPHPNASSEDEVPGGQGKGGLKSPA
Sequence of E-selectin (Homo sapiens) (P16581 whole entry, looked up): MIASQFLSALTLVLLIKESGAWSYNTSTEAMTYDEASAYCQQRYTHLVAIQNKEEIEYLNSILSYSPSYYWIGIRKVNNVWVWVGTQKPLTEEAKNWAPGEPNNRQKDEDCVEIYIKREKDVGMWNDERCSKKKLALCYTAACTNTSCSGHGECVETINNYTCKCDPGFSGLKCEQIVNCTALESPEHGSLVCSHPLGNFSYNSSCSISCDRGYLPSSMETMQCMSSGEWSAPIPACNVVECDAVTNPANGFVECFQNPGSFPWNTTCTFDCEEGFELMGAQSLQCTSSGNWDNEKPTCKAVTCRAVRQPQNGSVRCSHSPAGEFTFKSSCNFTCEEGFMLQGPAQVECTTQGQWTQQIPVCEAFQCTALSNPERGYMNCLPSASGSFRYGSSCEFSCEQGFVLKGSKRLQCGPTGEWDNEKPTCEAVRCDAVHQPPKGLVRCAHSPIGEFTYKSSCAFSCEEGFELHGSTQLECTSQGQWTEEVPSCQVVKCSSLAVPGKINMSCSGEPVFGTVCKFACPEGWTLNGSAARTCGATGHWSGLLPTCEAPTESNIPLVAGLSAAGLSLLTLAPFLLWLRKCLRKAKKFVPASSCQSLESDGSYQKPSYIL
Sequence of human RAR-related Orphan Receptor beta (RORb), RORB (gene 6096) (Q92753 whole entry, looked up, the tested form may be a part): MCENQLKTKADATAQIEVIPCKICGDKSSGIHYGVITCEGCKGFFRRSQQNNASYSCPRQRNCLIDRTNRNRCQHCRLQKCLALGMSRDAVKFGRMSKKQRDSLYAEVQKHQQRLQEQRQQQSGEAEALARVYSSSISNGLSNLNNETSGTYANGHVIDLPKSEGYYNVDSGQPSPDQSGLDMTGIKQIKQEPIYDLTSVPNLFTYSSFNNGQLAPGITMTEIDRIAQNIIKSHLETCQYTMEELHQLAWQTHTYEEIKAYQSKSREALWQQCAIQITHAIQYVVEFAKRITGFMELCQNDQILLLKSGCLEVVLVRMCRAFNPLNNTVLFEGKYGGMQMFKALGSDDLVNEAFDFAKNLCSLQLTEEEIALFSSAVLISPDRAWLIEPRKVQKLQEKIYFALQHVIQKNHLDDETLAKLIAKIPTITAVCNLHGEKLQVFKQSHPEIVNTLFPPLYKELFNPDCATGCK
Sequence of human Retinoic Acid Receptor beta (RARb), RARB (gene 5915) (P10826 whole entry, looked up, the tested form may be a part): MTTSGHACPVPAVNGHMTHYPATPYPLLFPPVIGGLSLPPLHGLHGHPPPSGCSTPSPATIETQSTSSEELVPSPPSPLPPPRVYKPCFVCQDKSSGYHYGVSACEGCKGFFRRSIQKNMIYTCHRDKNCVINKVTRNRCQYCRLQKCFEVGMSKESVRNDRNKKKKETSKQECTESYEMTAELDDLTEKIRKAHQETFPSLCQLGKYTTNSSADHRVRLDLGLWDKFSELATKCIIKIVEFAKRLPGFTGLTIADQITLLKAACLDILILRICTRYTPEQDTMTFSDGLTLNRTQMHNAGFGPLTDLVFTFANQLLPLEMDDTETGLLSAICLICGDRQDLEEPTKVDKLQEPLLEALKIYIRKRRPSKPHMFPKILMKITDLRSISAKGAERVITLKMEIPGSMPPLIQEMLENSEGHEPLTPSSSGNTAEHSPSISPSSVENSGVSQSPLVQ
Sequence of Retinoic acid receptor RXR-alpha (Homo sapiens) (P19793 whole entry, looked up, the tested form may be a part): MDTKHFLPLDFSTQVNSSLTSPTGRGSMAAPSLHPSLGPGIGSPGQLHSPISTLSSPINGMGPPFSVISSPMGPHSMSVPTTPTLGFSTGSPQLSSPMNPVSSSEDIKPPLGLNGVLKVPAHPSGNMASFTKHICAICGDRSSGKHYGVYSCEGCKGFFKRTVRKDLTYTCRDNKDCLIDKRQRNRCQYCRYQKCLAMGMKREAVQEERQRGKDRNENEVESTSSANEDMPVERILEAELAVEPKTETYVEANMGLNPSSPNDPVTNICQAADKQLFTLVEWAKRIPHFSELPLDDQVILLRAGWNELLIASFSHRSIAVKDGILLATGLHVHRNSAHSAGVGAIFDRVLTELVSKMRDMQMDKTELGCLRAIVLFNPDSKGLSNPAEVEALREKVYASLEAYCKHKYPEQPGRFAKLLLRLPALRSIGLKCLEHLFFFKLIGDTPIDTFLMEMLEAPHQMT
Sequence of human Peroxisome Proliferator-activated Receptor delta (PPARd), PPARD (gene 5467) (Q03181 whole entry, looked up, the tested form may be a part): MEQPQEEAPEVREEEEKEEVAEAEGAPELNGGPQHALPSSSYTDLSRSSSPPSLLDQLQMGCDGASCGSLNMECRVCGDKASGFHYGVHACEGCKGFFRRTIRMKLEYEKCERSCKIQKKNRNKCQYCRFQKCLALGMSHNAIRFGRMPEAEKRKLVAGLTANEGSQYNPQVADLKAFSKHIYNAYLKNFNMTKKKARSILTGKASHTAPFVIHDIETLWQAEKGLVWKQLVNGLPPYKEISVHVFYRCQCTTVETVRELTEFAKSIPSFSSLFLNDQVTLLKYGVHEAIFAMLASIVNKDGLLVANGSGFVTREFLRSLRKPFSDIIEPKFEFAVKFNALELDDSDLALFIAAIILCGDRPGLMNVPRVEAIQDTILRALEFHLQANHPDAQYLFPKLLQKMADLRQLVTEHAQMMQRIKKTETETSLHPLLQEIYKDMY

In the case of `C[N+]1(C)CCCCC1`, the result in assay [1], in assay [2], in assay [3], in assay [4], in assay [5] and in assay [6] was inactive. In addition, the compound was called inactive in assay [7], in [8], in assay [9], in assay [10], in assay [11] and in [12]. The outcome in assay [13], in assay [14], in assay [15], in assay [16] and in assay [17] was inactive.
Consider `CCOP(=O)(NC(C)C)Oc1ccc(SC)c(C)c1` (stereo not given), for which the result in assay [1], in assay [18], in [2], in assay [3], in [4] and in assay [6] was inactive. Moreover, the compound was called inactive in [7], in [19], in assay [8], in [9], in [10] and in assay [12]. In addition, the outcome in assay [13], in [14], in assay [15], in [16] and in assay [17] was inactive. In addition, the AC50 in assay [5] was 32.3 µM (active).
Consider `CCc1cnc(C2=NC(C)(C(C)C)C(=O)N2)c(C(=O)O)c1` (stereo not given), for which the result in assay [1], in assay [2], in assay [3], in assay [4], in assay [5] and in assay [8] was inactive. The outcome in assay [12], in [13], in [14], in [15], in assay [16] and in assay [17] was inactive.
As for `C#CC(C)(C)NC(=O)c1cc(Cl)cc(Cl)c1`, the outcome in assay [1], in [2], in [4], in [19], in assay [8] and in assay [9] was inactive. In addition, the compound was called inactive in assay [10], in assay [11], in assay [12], in assay [13], in assay [14] and in [15]. The outcome in [17] was inactive. Moreover, the AC50 in [6] was 30.9 µM (active); in [16], 19.1 µM (active).
As for `CCOP(=S)(OCC)OC(Cl)C(Cl)(Cl)Cl` (stereo not given), the result in assay [1], in assay [18], in assay [2], in assay [3], in assay [5] and in assay [6] was inactive. The compound was called inactive in assay [7], in assay [19], in assay [9], in assay [10], in [11] and in assay [13]. The result in [14], in assay [15] and in assay [17] was inactive. In addition, the values for the AC50 in assay [4], in assay [12] and in assay [16] were 32.1 µM (active), 14.7 µM (active) and 12.2 µM (active), respectively.
Regarding `CC(C)[C@H](C(=O)O[C@H](C#N)c1cccc(Oc2ccccc2)c1)c1ccc(Cl)cc1`, the result in assay [1], in assay [18], in assay [2], in [8], in assay [9] and in [10] was inactive. In addition, the compound was classed as inactive in assay [11], in assay [12], in assay [13], in assay [14], in assay [15] and in assay [17]. For the same compound, the AC50 in assay [4] is 6.57 µM (active); in assay [5], 9.37 µM (active); in [6] it was 5 µM (active); in [16] it was 12.9 µM (active).
For the compound `CCOP(=O)(OCC)Oc1cc(C)nc(C(C)C)n1`, the result in [1], in assay [18], in [2], in assay [4], in [5] and in assay [8] was inactive. Besides, the result in assay [12], in [13], in [14], in assay [15] and in [17] was inactive. Besides, in assay [16], the AC50 was 20 µM (active).
For the compound `COP(=O)(OC)SCn1c(=O)oc2cc(Cl)cnc21`, the AC50 in assay [1] was 36.9 µM (active); in assay [5] it was 14.7 µM (active); in [12], 20 µM (active); in [16], 25.1 µM (active); in [17], 11.3 µM (active). For the same compound, the compound was classed as inactive in [20], in [2], in [4], in assay [6], in assay [19] and in [8]. The outcome in [9], in [10], in assay [11], in [13], in [14] and in assay [15] was inactive.

The values above are taken from PubChem BioAssay (EPA / NIEHS).
